# Assay results taken from paper PMC7819943, “Rice protein-binding microarrays: a tool to detect cis-acting elements near promoter regions in rice”.
# The full ranking holds about 39,000 sequences; the median of “fluorescence intensity (a.u.)” is about 4,300, and the highest 2% start at about 39,000. The sample holds the highest values, similar sequences and a random draw of the others, so the mix is not that of the screen.
# Biological target: T1, OsSMF1 (Oryza sativa, UniProt Q6ZLB0 1-436)
# T1 sequence: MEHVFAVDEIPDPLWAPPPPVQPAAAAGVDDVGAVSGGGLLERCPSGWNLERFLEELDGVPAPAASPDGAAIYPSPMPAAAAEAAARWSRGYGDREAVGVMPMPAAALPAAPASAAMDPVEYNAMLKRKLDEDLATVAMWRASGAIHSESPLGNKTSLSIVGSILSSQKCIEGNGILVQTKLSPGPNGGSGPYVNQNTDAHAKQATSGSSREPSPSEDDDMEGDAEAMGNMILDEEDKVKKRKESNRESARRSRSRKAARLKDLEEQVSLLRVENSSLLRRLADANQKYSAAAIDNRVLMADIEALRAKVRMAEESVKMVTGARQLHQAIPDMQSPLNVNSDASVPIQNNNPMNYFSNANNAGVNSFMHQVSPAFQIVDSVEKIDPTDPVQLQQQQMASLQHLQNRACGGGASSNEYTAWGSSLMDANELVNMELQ
# Experiment: protein-binding microarray (RPBM); PBS, 2% BSA, 51.3 ng/ul salmon testes DNA, 50 uM zinc acetate, 200 nM TF, 25 C, 1 h; high values mean tight binding
# Conditions: protein: recombinant; tags: N-terminal polyhistidine and DsRed monomer fusion (pET32a); chain copies: 2; label: CyDye5-dUTP incorporated in the synthesized complementary strand; 3' TTTTT single-stranded linker to array surface; dsDNA, one strand shown
# In short: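 Ni–NTA purification followed expression in E. coli BL21-CodonPlus of transcription factors fused N-terminally to a polyhistidine tag and DsRed. At 200 nM in PBS with 2% BSA, salmon testes DNA and 50 µM zinc acetate, the protein was incubated for 1 h at 25 °C with a custom Agilent array that had been primer-extended with Cy5-dUTP and blocked with 2% BSA. After washing, the array was read on an Axon 4000B scanner. The binding signal is per-feature fluorescence intensity in arbitrary units.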
row,Sequence,binding signal
1,ACAGATACAATGAGCGAGCGTTTGGTGTAATATGTGACAGCGGAGTCACCTAGTGCAG,43600 fluorescence intensity (a.u.)
2,GTCCGTCTTGTTTTCTCCTGCGTCACAATTGTCCCGTATTCGGAGTCACCTAGTGCAG,4280 fluorescence intensity (a.u.)
3,GCAGCTGAAGTGGACCTGTCAGCAAGTAAAGCCAAGAGGCCGGAGTCACCTAGTGCAG,3470 fluorescence intensity (a.u.)
4,GCTATAATATATTGCAGCAGCAGCAGCAGTGGTGGTGGTGCGGAGTCACCTAGTGCAG,3360 fluorescence intensity (a.u.)
5,GCATATGGGGCATATATACGTACATGACTGAATCATCGTTCGGAGTCACCTAGTGCAG,3250 fluorescence intensity (a.u.)
6,CCAAGTTCGGCTGGTCGCCACGCCACCCATCTCCATCTTCCGGAGTCACCTAGTGCAG,4140 fluorescence intensity (a.u.)
7,AACCTCAATGTTCCACGTCATCATTAATTTACAGCCGTTGCGGAGTCACCTAGTGCAG,39400 fluorescence intensity (a.u.)
8,GGAAGAAGGCCGCCGACGCACAACAGAGGCGGCGGCGGGGCGGAGTCACCTAGTGCAG,3510 fluorescence intensity (a.u.)
9,TTGTATAACTATGTGTATATGTGTATGGTTATTAAGCAAACGGAGTCACCTAGTGCAG,10500 fluorescence intensity (a.u.)
10,TGAAAATATATTCAATTATTGATTCGATAAAACTAATTTACGGAGTCACCTAGTGCAG,3460 fluorescence intensity (a.u.)
11,TACTAGTGTGGACATGTTCCCCTTTTCAGGAAGATGGCAGCGGAGTCACCTAGTGCAG,40300 fluorescence intensity (a.u.)
12,CGCAGCAAGCGTCACGTCACCAACTGTTTGCTCCAACTGTCGGAGTCACCTAGTGCAG,9370 fluorescence intensity (a.u.)
13,GGGCCCAGCAGGTTCCTAGTAGACTTCGTCGTAGTGGGACCGGAGTCACCTAGTGCAG,8310 fluorescence intensity (a.u.)
14,ACGCGCTCGCCTCGCGTCATCGGATCAAATGGTGGAGGCGCGGAGTCACCTAGTGCAG,3970 fluorescence intensity (a.u.)
15,GTGGCCACTTGCATCAGCCGGCCATGAGTGGAGGGGTAAGCGGAGTCACCTAGTGCAG,49700 fluorescence intensity (a.u.)
16,ATCGAATTGTCACGTAAGCGCCACGTCAATGCTACGTCAGCGGAGTCACCTAGTGCAG,26100 fluorescence intensity (a.u.)
17,ACTGCCATGGTTGCGGAGCAGGATGGTGACGTGGATCCCACGGAGTCACCTAGTGCAG,17700 fluorescence intensity (a.u.)
18,AAATATAGAGATTTATTAACATAACAGCCTATCCACGTGGCGGAGTCACCTAGTGCAG,17200 fluorescence intensity (a.u.)
19,GATCGTCGCGTCGTCGGCGTTGGCATCGGCATCCATGTGCCGGAGTCACCTAGTGCAG,3830 fluorescence intensity (a.u.)
20,AAATTTAAGAATTTTCGGATGCACTTAAAGAAGGACAAGTCGGAGTCACCTAGTGCAG,11000 fluorescence intensity (a.u.)
21,CCGTCGCCGTCGGCACCGCCGCCGGAGCTCCTCCCTGCTCCGGAGTCACCTAGTGCAG,3220 fluorescence intensity (a.u.)

row,Sequence,binding signal
1,AAGGTAGGTTGTAGAACTGATGATCTGTCAATGGTGAAATCGGAGTCACCTAGTGCAG,4940 fluorescence intensity (a.u.)
2,TTTGTGGTTGGAGGTTATGAATCATACTCGAGGCATAGTTCGGAGTCACCTAGTGCAG,22000 fluorescence intensity (a.u.)
3,GCTAGCGCGCATTGACCAAGATCCGATTTGTATGCTAGTGCGGAGTCACCTAGTGCAG,4060 fluorescence intensity (a.u.)
4,ACGCCTCATCTCCAGTCCACGGCTCAACGTCCACGCACACCGGAGTCACCTAGTGCAG,3490 fluorescence intensity (a.u.)
5,GCGCCGTCGTCGTCGCTGCCGTGGCGCCGCCGCGGCCACCCGGAGTCACCTAGTGCAG,6800 fluorescence intensity (a.u.)
6,CATACATGGAAAAGACAAATCGCCTGGTGCATGAGGCGCTCGGAGTCACCTAGTGCAG,40600 fluorescence intensity (a.u.)
7,ATACCTGATCCTACTTGTCATACACATATTTATCTTATAGCGGAGTCACCTAGTGCAG,3620 fluorescence intensity (a.u.)
8,TGGAGGTTATGAATCATACTCGGACGATAGTTAAGGGAGTCGGAGTCACCTAGTGCAG,49700 fluorescence intensity (a.u.)
9,ATCTGCTTTGTGAGGCACATGAAGCTGGAGATATCTGTCACGGAGTCACCTAGTGCAG,4740 fluorescence intensity (a.u.)
10,CTCGCTCGCCTGCCTCCCCACCTCACCAGCTCACCCCACGCGGAGTCACCTAGTGCAG,4810 fluorescence intensity (a.u.)
11,TCGAAAACTTTTCAGCCACGTGATGTTGGCAATCGCTGTTCGGAGTCACCTAGTGCAG,7190 fluorescence intensity (a.u.)
12,TGTGTCATGGCTGATGTCAGCTCAGCATATATATATTCAGCGGAGTCACCTAGTGCAG,14900 fluorescence intensity (a.u.)
13,TCTTGACATCCGGAATCATCACGCTCTTCCCAATCGAGGTCGGAGTCACCTAGTGCAG,3680 fluorescence intensity (a.u.)
14,GCCCACGCTCACCGACTCCATCGACGTCACGCTCACCGCCCGGAGTCACCTAGTGCAG,5090 fluorescence intensity (a.u.)
15,TTACTACACGGATCGCGGTCACGTCACGTGGTCCATAGTCCGGAGTCACCTAGTGCAG,6690 fluorescence intensity (a.u.)
16,CCCTTCGTCGACACGCACCCCTGACCTCATATTTTCGCTTCGGAGTCACCTAGTGCAG,5650 fluorescence intensity (a.u.)
17,TAAGATCACCTATAGATATATCATTCCAAGTCATAGATTGCGGAGTCACCTAGTGCAG,6060 fluorescence intensity (a.u.)
18,CGCTGTGGTGTGCAGCGGCGGTGCCACGTCCCTATTTAAACGGAGTCACCTAGTGCAG,10900 fluorescence intensity (a.u.)
19,ATAGGGTGAGAAAGCACCTCGTTTTCCACGCGCACGCTTCCGGAGTCACCTAGTGCAG,3330 fluorescence intensity (a.u.)
20,CACAAGTTCTCCTACGCTGACTCCTCTCTTGGAACTTCAGCGGAGTCACCTAGTGCAG,5030 fluorescence intensity (a.u.)
21,CTCACTGACGTAGGTTTATTGTACCTATTCTAATTAAGGCCGGAGTCACCTAGTGCAG,39400 fluorescence intensity (a.u.)

row,Sequence,binding signal
1,GAGAGGAGGAAGACAGAGAGGAGAGATGAGATAGGATCAACGGAGTCACCTAGTGCAG,46200 fluorescence intensity (a.u.)
2,AGTTGTGATGTCGCCACGTTGGCGGCCGGCGACTGCGCCACGGAGTCACCTAGTGCAG,12000 fluorescence intensity (a.u.)
3,CGCCGCGAAGGCGCGAAGCCCCGTCACCGCGCGCGCGCGCCGGAGTCACCTAGTGCAG,5540 fluorescence intensity (a.u.)
4,AATAGCTCTCTCCTCAGTCTCTCACGGCCTCATCACCACCCGGAGTCACCTAGTGCAG,3170 fluorescence intensity (a.u.)
5,CGGCCGCGACACGCACACGCCCACCCCACGCCCGCCGCGCCGGAGTCACCTAGTGCAG,3140 fluorescence intensity (a.u.)
6,GCTTTCAAAGCACTCAATTTTCCAGGTCATAACTGTTTTCCGGAGTCACCTAGTGCAG,5050 fluorescence intensity (a.u.)
7,TATATTCAATGCTATGTTTAATGAAACTAATTTGGATATTCGGAGTCACCTAGTGCAG,65100 fluorescence intensity (a.u.)
8,ACAAGTACTACACGCGAATGTATTTCAATAGAAATTTATCCGGAGTCACCTAGTGCAG,35600 fluorescence intensity (a.u.)
9,TTGCTAGTTGGTACAAAGTAAGCATGCAACACTTGTATGCCGGAGTCACCTAGTGCAG,42200 fluorescence intensity (a.u.)
10,CACTCCTCTGCTGCTCGTCGTCAATGCCATCCTCATCATGCGGAGTCACCTAGTGCAG,3330 fluorescence intensity (a.u.)
11,TATATACAAGTTCACCCCGAAACCTAGTCAGAGTATGACACGGAGTCACCTAGTGCAG,4240 fluorescence intensity (a.u.)
12,TATCATTTGTCAAACACACCCATATCCCATTTGCCAATCACGGAGTCACCTAGTGCAG,3890 fluorescence intensity (a.u.)
13,GAGCTCCGCCAGTACGAGTACAGACCCAGCTTCGCCGGCGCGGAGTCACCTAGTGCAG,3580 fluorescence intensity (a.u.)
14,ATATTCCACCAAGCAAAAGCCACATCATGCTGTGCTGTGCCGGAGTCACCTAGTGCAG,6050 fluorescence intensity (a.u.)
15,GAGATGTCTGAACAAACAGATGGACGTGTAATGTTGTGGACGGAGTCACCTAGTGCAG,3400 fluorescence intensity (a.u.)
16,GCGGTTTATGTACACGTCAGCATTTTGCTTCCTTCCTTCCCGGAGTCACCTAGTGCAG,47800 fluorescence intensity (a.u.)
17,GGTGTCGCGTCGCGTCTGCAGTAGAAATGGAAGCCTGGGGCGGAGTCACCTAGTGCAG,3230 fluorescence intensity (a.u.)
18,CCAGTTAGGCCCACGAGTAGGTGGAACGACCACCTCACGGCGGAGTCACCTAGTGCAG,3710 fluorescence intensity (a.u.)
19,TCTTTTCTAAGTCATGTTAGACCAATAGAGATTTCTCAAACGGAGTCACCTAGTGCAG,27600 fluorescence intensity (a.u.)
20,CTTATCTACTTGATATTTGCATATGTATACAGTTTTACTGCGGAGTCACCTAGTGCAG,3220 fluorescence intensity (a.u.)
21,CTCTGGCGATGTGGCGTCTGGTCAAATTCATTGTCTCTACCGGAGTCACCTAGTGCAG,47900 fluorescence intensity (a.u.)
